This is an account of results in PubChem BioAssay (EPA / NIEHS).

Active and inactive are the calls of the source. Rule for the calls: active = hit-call score of the fitted dose curve at least 0.9, where 1 is the maximum; inactive = score below 0.9.

Assay [1] deals with Transcription factor E2F1 (Homo sapiens) (UniProt Q01094). As to the kind of experiment: ATG_E2F_CIS: Attagene CIS-FACTORIAL HepG2 Assay for human E2F Transcription Factor 1 (AID 2282935). Particulars: HepG2 Attagene cis-reporter, E2F reporter RNA transcripts; actives raise or lower the signal. In short, it runs like this:
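First, HepG2 cells were transfected with reporter transcription units. Next, they were dosed for 24 h. Then RNA was isolated, converted to cDNA, PCR-amplified, FAM-labeled, HpaI-digested and analyzed by capillary electrophoresis.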

Assay [2] is described as follows: ATG_E_Box_CIS: Attagene CIS-FACTORIAL HepG2 Assay for human Enhancer Box (E-box) (AID 2282936). The following applies: HepG2 E-box cis-reporter transcription, actives raise or lower the signal. In short, it runs like this: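 Endogenous transcription factor activity was sensed in human HepG2 liver cells through transfected cis-promoter reporter units. After 24 h of dosing, total RNA was reverse-transcribed and reporter cDNA resolved by capillary electrophoresis.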

The nature of assay [3]: ATG_M_61_CIS: Attagene CIS-FACTORIAL HepG2 Assay for M61 Transcription Factor (Internal Marker) (AID 2282937). Particulars: HepG2 Attagene CIS-FACTORIAL M61 internal marker reporter; actives raise or lower the signal. In a few lines: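 Readout is reporter mRNA by RT-PCR, fluorescent primer extension and capillary electrophoresis, with gain or loss fitted relative to DMSO. Transfected HepG2 cells carrying endogenous-TF-driven cis reporters were exposed to chemicals for 24 hours.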

The nature of assay [4]: ATG_EGR_CIS: Attagene CIS-FACTORIAL HepG2 Assay for human Early Growth Response 1 (EGR1) (AID 2282938). Particulars: HepG2 Attagene CIS-FACTORIAL EGR reporter mRNA; actives raise or lower the signal. In short, it runs like this:
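After 24 h compound exposure, RNA from reporter-transfected HepG2 cells was reverse-transcribed, PCR-amplified, fluorescently labelled and resolved by capillary electrophoresis. EGR1 reporter transcript changes, up or down, were fitted against DMSO, reflecting endogenous transcription-factor activity.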

A short description of assay [5]: ATG_M_19_CIS: Attagene CIS-FACTORIAL HepG2 Assay for M19 Transcription Factor (Internal Marker) (AID 2282939). The following applies: HepG2 Attagene CIS-FACTORIAL M19 internal marker reporter; actives raise or lower the signal. In short, it runs like this: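 Readout: fluorescent reporter-transcript fragments by capillary electrophoresis after RT-PCR. Human HepG2 liver cells carried transfected MRTU constructs reporting endogenous transcription-factor activity; exposure 24 h. Gain or loss of signal fitted relative to DMSO.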

A short description of assay [6]: ATG_ERE_CIS: Attagene CIS-FACTORIAL HepG2 Assay for Estrogen Response Element (ERE) (AID 2282940). Particulars: HepG2 ERE cis-reporter, Attagene RNA transcript; actives raise or lower the signal. In a few lines: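 Readout: reporter mRNA induction by RT-PCR, FAM-labelled primer extension, HpaI digestion and capillary electrophoresis, 24 h after dosing transfected HepG2 cells. Endogenous transcription factors act on cis-element-regulated reporters. Gain or loss fitted against DMSO.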

Assay [7] is described as follows: ATG_Ets_CIS: Attagene CIS-FACTORIAL HepG2 Assay for human Erythroblast Transformation Specific (ETS) (AID 2282941). The following applies: HepG2 ETS cis-reporter transcription, actives raise or lower the signal. In a few lines: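 Multiplexed reporter transcript profiling: HepG2, 24 h treatment, total RNA to cDNA, PCR, 6-FAM labelling, HpaI cut, capillary electrophoresis. Gain- or loss-of-signal fitted against DMSO.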

For assay [8], the target named is Hepatocyte nuclear factor 3-beta (Homo sapiens) (UniProt Q9Y261). Briefly: ATG_FoxA2_CIS: Attagene CIS-FACTORIAL HepG2 Assay for human Forkhead box A2 (FOXA2) (AID 2282942). The following applies: HepG2 cis-reporter transcription factor activity, 24 h; actives raise or lower the signal. In short, it runs like this:
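Endogenous transcription factor activity is captured via cis-element-driven reporter transcripts in transfected HepG2. Total RNA taken at 24 h post-dosing; labelled RT-PCR products resolved by capillary electrophoresis. Gain or loss fitted versus DMSO.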

The nature of assay [9]: ATG_FoxO_CIS: Attagene CIS-FACTORIAL HepG2 Assay for human Forkhead box O (FoxO) (AID 2282943). Particulars: HepG2 Attagene cis-reporter, FoxO element, mRNA; actives raise or lower the signal. In a few lines: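 HepG2 cells transiently transfected with cis-promoter-driven multiple reporter transcription units; 24 h after chemical dosing, reporter mRNA quantified by RT-PCR, fluorescent primer extension, HpaI digestion and capillary electrophoresis. Bidirectional fitting versus DMSO baseline.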

Assay [10] is described as follows: ATG_GATA_CIS: Attagene CIS-FACTORIAL HepG2 Assay for human GATA Binding Protein (AID 2282944). Particulars: HepG2 GATA cis-element reporter, Attagene multiplex mRNA; actives raise or lower the signal. In short, it runs like this:
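Read-out: fluorescent reporter mRNA fragments resolved by capillary electrophoresis after RT-PCR. Human liver HepG2 cells carried transiently transfected cis-regulated reporter constructs; chemicals incubated 24 h; gain or loss of signal fitted relative to DMSO.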

Assay [11] in a line: ATG_GLI_CIS: Attagene CIS-FACTORIAL HepG2 Assay for human Zinc Finger Protein GLI1 (AID 2282945). Particulars: HepG2, Attagene cis-factorial reporter mRNA, GLI element; actives raise or lower the signal. In short, it runs like this: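 HepG2 cells transiently transfected with cis-promoter multiplexed reporter units report endogenous transcription factor activity. After 24 h chemical exposure, reporter mRNA was quantified by RT-PCR, 6-FAM labelling, HpaI digestion and capillary electrophoresis, with bidirectional fitting against DMSO.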

Assay [12] in a line: ATG_ISRE_CIS: Attagene CIS-FACTORIAL HepG2 Assay for human Interferon Regulatory Factor 1 (IRF1) binding to an Interferon-Stimulated Response Element (ISRE) (AID 2282948). The following applies: HepG2 ISRE cis-reporter (Attagene), mRNA transcription readout; actives raise or lower the signal. In a few lines:
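Signal reflects induction or loss of ISRE-linked reporter mRNA in transiently transfected HepG2 cells after a 24 h treatment, detected by fluorescent RT-PCR fragments on capillary electrophoresis and normalised to DMSO.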

Assay [13] can be described thus: ATG_M_32_CIS: Attagene CIS-FACTORIAL HepG2 Assay for M32 Transcription Factor (Internal Marker) (AID 2282949).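 Note: background control marker of the multiplexed CIS panel rather than a real target.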 Particulars: HepG2 Attagene cis-factorial M32 reporter, mRNA; actives raise or lower the signal. In a few lines:
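HepG2 transfectants (cis-regulated reporter transcription units) dosed 24 h. Reporter mRNA by RT-PCR plus CE, analysed as gain or loss relative to DMSO.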

The nature of assay [14]: ATG_M_06_CIS: Attagene CIS-FACTORIAL HepG2 Assay for M06 Transcription Factor (Internal Marker) (AID 2282950). Particulars: HepG2 Attagene CIS-FACTORIAL M06 internal marker reporter; actives raise or lower the signal. In a few lines:
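Terse: HepG2, transient MRTU transfection (FuGene 6), 24 h dosing; total RNA, oligo(dT) RT, PCR, FAM label, HpaI cut, capillary electrophoresis; bidirectional fit vs DMSO baseline; background-control endpoint.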

The target in assay [15] is Hypoxia-inducible factor 1-alpha (Homo sapiens) (UniProt Q16665). Briefly: ATG_HIF1a_CIS: Attagene CIS-FACTORIAL HepG2 Assay for human Hypoxia Inducible Factor 1 (HIF1A) (AID 2282951). The following applies: HepG2 Attagene cis-factorial HIF1a reporter transcription; actives raise or lower the signal. In short, it runs like this:
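Activity is fitted in both directions relative to DMSO. Reporter transcripts are read by RT-PCR, fluorescent primer extension and capillary electrophoresis after 24 h chemical treatment. The cells are HepG2 carrying transiently transfected cis-element-driven reporter units responding to endogenous factors.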

Assay [16] deals with Hepatocyte nuclear factor 6 (Homo sapiens) (UniProt Q9UBC0). As to the kind of experiment: ATG_HNF6_CIS: Attagene CIS-FACTORIAL HepG2 Assay for human Hepatocyte Nuclear Factor 6 (HNF6) (AID 2282952). The following applies: HepG2 Attagene cis-factorial HNF6 reporter transcription; actives raise or lower the signal. In short, it runs like this: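 Activity values derive from bidirectional fitting against DMSO of reporter mRNA levels, measured by capillary electrophoresis of labelled RT-PCR products from HepG2 cells exposed 24 h.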
Chain of Hepatocyte nuclear factor 6 (Homo sapiens) (Q9UBC0 whole entry, looked up): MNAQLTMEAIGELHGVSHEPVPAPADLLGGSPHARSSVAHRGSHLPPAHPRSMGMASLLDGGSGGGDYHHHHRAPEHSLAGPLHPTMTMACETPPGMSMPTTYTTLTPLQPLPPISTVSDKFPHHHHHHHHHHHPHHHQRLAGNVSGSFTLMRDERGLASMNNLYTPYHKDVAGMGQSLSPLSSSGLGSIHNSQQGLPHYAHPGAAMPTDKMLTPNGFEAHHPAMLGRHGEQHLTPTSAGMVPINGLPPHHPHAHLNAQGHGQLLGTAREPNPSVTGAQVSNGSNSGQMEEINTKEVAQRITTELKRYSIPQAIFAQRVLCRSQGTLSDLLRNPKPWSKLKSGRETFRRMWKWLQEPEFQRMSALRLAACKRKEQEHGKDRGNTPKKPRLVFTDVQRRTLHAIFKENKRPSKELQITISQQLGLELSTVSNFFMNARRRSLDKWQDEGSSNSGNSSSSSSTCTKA

Assay [17] in a line: ATG_MRE_CIS: Attagene CIS-FACTORIAL HepG2 Assay for human Metal Responsive Element (MRE) (AID 2282954). Particulars: HepG2 MRE cis-reporter transcription, Attagene multiplex; actives raise or lower the signal. In a few lines: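 Cells were transfected with cis-promoter reporter transcription units, then dosed for 24 h. RNA was reverse-transcribed, amplified, fluorescently labelled and resolved by capillary electrophoresis, and activity was fitted in both directions relative to DMSO.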

Assay [18] deals with Bile acid receptor (Homo sapiens) (UniProt Q96RI1). Briefly: ATG_IR1_CIS: Attagene CIS-FACTORIAL HepG2 Assay for human Nuclear Receptor Subfamily 1 Group H Member 4 (NR1H4), IR1 submotif (AID 2282946). Particulars: IR1 reporter transcription, actives raise or lower the signal. In a few lines: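 Readout: reporter transcript levels by RT-PCR with fluorescent capillary electrophoresis, from HepG2 cells transiently transfected with multiplexed cis-regulated reporters and dosed 24 h. Gain- or loss-of-signal fitted versus DMSO negative control.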
Chain of Bile acid receptor (Homo sapiens) (Q96RI1 whole entry, looked up): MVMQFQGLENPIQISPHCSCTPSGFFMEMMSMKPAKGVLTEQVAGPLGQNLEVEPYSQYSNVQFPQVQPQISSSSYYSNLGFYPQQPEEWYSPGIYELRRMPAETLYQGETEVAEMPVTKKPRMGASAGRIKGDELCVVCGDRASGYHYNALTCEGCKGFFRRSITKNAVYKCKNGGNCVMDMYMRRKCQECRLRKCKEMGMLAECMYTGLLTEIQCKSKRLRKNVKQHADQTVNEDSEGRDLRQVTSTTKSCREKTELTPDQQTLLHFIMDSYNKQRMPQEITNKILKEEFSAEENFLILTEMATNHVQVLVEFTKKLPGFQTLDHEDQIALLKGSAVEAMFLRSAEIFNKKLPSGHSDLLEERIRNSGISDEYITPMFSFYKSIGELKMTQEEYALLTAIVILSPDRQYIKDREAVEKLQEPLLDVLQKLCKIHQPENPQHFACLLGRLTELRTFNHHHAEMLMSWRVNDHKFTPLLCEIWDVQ

A short description of assay [19]: ATG_GRE_CIS: Attagene CIS-FACTORIAL HepG2 Assay for human Glucocorticoid Response Elements (GRE) (AID 2282947). Particulars: HepG2 GRE cis-reporter, Attagene multiplex mRNA; actives raise or lower the signal. In a few lines:
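Cells (HepG2) bearing transfected cis-promoter reporter transcription units were treated with chemical for 24 hours. Reporter mRNA was measured via RT-PCR with capillary electrophoresis, and activity was fitted in both directions relative to DMSO.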

The target of assay [20] is Heat shock factor protein 1 (Homo sapiens) (UniProt Q00613). As to the kind of experiment: ATG_HSE_CIS: Attagene CIS-FACTORIAL HepG2 Assay for human Heat Shock Transcription Factor 1 (HSE) (AID 2282953). Particulars: HepG2 HSE cis-reporter, Attagene RNA transcription; actives raise or lower the signal. In a few lines:
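Read-out: fluorescence of reporter-specific RT-PCR fragments separated by capillary electrophoresis. HepG2 carrying transfected cis-element reporter units; 24 h dosing; activity fitted in both directions relative to DMSO baseline.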

Chain of Hypoxia-inducible factor 1-alpha (Homo sapiens) (Q16665 whole entry, looked up): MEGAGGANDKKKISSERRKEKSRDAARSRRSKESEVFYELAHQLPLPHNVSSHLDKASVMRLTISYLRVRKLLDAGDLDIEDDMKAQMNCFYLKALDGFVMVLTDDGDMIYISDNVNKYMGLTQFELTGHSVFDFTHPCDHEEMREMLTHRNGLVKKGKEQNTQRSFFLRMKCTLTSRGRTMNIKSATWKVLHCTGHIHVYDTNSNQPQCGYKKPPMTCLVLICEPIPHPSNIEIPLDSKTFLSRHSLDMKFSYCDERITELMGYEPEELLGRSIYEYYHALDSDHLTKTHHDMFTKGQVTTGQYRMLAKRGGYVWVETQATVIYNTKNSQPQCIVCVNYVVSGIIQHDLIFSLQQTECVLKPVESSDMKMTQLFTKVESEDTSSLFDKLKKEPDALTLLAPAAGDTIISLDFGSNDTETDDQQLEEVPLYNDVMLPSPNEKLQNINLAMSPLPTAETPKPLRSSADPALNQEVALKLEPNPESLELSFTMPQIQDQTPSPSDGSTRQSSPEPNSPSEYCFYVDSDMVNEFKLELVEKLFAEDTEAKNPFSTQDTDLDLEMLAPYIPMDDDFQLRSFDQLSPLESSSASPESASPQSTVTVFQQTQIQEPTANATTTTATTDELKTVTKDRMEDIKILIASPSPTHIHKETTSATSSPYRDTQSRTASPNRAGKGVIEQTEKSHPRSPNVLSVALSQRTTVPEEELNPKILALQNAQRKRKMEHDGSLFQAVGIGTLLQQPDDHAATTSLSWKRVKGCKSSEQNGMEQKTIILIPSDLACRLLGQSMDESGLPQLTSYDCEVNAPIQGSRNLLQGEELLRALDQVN
Chain of Transcription factor E2F1 (Homo sapiens) (Q01094 whole entry, looked up): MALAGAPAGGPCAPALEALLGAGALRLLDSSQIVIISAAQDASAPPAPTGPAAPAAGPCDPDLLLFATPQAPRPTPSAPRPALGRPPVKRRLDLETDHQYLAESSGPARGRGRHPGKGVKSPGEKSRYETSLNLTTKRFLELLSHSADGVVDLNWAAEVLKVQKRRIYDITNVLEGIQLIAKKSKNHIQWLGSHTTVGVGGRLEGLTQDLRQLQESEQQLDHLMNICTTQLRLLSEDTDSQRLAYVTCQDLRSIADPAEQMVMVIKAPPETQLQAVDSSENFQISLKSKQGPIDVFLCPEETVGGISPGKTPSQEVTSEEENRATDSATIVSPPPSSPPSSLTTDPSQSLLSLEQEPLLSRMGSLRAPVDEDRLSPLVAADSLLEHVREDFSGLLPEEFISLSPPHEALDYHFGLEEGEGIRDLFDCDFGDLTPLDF
Chain of Hepatocyte nuclear factor 3-beta (Homo sapiens) (Q9Y261 whole entry, looked up): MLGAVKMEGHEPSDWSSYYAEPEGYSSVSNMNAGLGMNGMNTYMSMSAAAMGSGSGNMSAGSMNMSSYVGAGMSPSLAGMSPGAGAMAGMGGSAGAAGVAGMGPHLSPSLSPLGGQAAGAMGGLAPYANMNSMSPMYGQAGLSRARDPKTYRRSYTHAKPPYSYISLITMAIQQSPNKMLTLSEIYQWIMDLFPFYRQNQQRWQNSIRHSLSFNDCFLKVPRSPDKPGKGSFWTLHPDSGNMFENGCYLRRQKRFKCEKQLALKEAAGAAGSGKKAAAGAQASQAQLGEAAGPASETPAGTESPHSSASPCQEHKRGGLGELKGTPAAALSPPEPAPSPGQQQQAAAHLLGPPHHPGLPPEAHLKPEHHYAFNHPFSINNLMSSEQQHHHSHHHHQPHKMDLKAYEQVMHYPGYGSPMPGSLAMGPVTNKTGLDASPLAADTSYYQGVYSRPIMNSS
Chain of Heat shock factor protein 1 (Homo sapiens) (Q00613 whole entry, looked up, the tested form may be a part): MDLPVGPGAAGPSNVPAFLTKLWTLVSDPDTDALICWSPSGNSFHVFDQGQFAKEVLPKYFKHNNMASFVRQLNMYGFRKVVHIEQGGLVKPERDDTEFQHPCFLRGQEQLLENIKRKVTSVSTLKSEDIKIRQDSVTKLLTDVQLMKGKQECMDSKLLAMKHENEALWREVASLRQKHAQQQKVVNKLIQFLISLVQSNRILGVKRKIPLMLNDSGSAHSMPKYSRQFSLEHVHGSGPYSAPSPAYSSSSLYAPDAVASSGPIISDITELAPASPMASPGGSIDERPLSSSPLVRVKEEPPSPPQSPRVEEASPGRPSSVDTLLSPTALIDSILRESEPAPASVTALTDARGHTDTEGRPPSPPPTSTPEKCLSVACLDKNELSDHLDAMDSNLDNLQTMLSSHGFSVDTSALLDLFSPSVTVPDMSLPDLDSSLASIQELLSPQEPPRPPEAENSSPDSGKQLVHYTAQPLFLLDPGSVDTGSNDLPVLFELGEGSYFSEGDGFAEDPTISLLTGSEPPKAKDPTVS

In the case of `c1ccc2c(c1)Nc1ccccc1S2`, the compound was called inactive in assay [1], in [2], in assay [3], in assay [4], in assay [5] and in assay [7]. Moreover, the compound was classed as inactive in assay [8], in assay [9], in [10], in [11], in assay [12] and in assay [13]. For the same compound, the call in [14], in assay [15], in assay [16] and in assay [17] was inactive. Further, the half-maximal activity concentration (AC50) in assay [6] was 16.2 µM (active).
On to `CCOc1ccc(C(C)(C)COCc2cccc(Oc3ccccc3)c2)cc1`, for which the call in [1], in assay [2], in assay [3], in assay [4], in assay [5] and in [6] was inactive. Moreover, the call in [7], in assay [8], in [9], in assay [10], in [11] and in assay [18] was inactive. Moreover, the call in assay [19], in assay [12], in [14], in [15], in assay [16] and in [20] was inactive. In assay [17], the result was inactive.
In the case of `[N-]=[N+]=[N-]`, the compound was called inactive in assay [1], in assay [2], in assay [3], in assay [4], in [5] and in [6]. The compound was called inactive in assay [7], in [8], in [9], in assay [10], in assay [11] and in [19]. The call in [12], in assay [13], in [14], in assay [15], in [16] and in [20] was inactive. Moreover, in assay [17], the outcome was inactive.
For the compound `CC(C)(C)c1ccc(O)cc1`, the compound was classed as inactive in assay [1], in [2], in assay [3], in assay [4], in assay [5] and in assay [7]. The result in assay [8], in assay [9], in assay [10], in assay [11], in assay [12] and in [13] was inactive. Besides, the compound was classed as inactive in assay [14] and in assay [20]. The AC50 in assay [6] was 3.14 µM (active); in assay [15] it was 76.7 µM (active); in assay [17] it was 164 µM (active).

As a reminder, the AC50 is the concentration at which the activity in the assay is half-maximal.
